Source: PubChem BioAssay (The Scripps Research Institute Molecular Screening Center)
Sampled rows, rich in hits. Any-hit rate of the full collection: about 3.4%.
PAFAH2 FP inh = inhibitors of human PAFAH2; 340,000 tested, 0.99% active; inhibition, % at 3.39 µM; Q99487; recombinant PAFAH2, FP-rhodamine activity probe, fluorescence polarization;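 active = inhibition above the mean over all tested compounds plus 3 SD, cut at about 30% in these data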;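 note: inhibitors block probe labeling of enzyme so polarization drops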
PP5 inh = inhibitors of human protein phosphatase 5 (PP5); P53041; purified PP5c, OMFP substrate fluorescence; inhibition, % at 6.7 µM; 320,000 tested, 0.18% active;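 active = inhibition above the campaign's mean inhibition across all tested compounds plus 3 SD, cut at about 9.5% in these data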
PAFAH1B2 FP inh = inhibitors of human PAFAH1B2; recombinant PAFAH1B2, FP-rhodamine activity probe, fluorescence polarization; inhibition, % at 3.39 µM; 340,000 tested, 1.2% active;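 active = inhibition above the mean of all tested compounds plus 3 SD, cut at about 24% in these data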
PAFAH1B3 FP inh = PAFAH1B3 (human) inhibition; inhibition, % at 3.39 µM; Q15102; 340,000 tested, 0.28% active; AID 492972; recombinant PAFAH1B3, FP-rhodamine probe, fluorescence polarization;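 active = inhibition above the screen-wide average of all tested compounds plus 3 SD, cut at about 25% in these data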
PP1 inh = blocks human PP1-alpha phosphatase, a PP5 counter-screen. purified PP1alpha, OMFP fluorescence. inhibition, % at 6.7 µM. 320,000 tested, 0.9% active;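 active = inhibition above the mean inhibition of all tested compounds plus 3 SD, computed separately for each screening campaign, cut at about 15% in these data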
pPAFAH FP inh = pPAFAH (human) enzyme inhibition. recombinant pPAFAH, FP-rhodamine probe fluorescence polarization. 330,000 tested, 1.5% active. AID 463082. inhibition, % at 3.39 µM;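 active = inhibition above the mean inhibition across the screen plus 3 SD, cut at about 25% in these data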;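 note: inhibitors block binding of the rhodamine activity-based probe so polarization drops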
Target sequence (Q13093 whole entry, looked up): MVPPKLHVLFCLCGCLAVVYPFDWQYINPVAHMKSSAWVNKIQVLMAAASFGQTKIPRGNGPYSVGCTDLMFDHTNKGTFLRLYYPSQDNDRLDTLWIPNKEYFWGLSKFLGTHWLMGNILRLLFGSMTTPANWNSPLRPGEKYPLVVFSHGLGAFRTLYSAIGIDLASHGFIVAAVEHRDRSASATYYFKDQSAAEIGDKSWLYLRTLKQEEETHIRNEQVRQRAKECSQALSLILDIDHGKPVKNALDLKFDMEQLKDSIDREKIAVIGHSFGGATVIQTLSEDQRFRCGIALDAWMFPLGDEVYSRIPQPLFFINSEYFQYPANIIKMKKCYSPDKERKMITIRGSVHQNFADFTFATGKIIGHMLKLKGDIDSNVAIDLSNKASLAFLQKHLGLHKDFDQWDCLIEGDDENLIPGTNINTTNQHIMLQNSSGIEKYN
PAFAH2 FP conf = PAFAH2 (human) inhibition, confirmed; shares compounds with PAFAH2 FP inh; 2,300 tested, 65% active; inhibition, % at 3.39 µM; recombinant PAFAH2, FP-rhodamine activity probe, fluorescence polarization;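 active = mean inhibition over three repeats above a set limit taken from the earlier primary screen, cut at about 30% in these data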;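 note: inhibitor blocks binding of rhodamine activity probe so polarization falls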
Numbers stand for hits; . = inactive; / = no result shown.

SMILES	PAFAH2 FP inh	PP5 inh	PAFAH1B2 FP inh	PAFAH1B3 FP inh	PP1 inh	pPAFAH FP inh	PAFAH2 FP conf
COc1cc(/C=C/C(=O)N2CC(C)OC(C)C2)cc(OC)c1OC (stereo unspecified)	.	.	.	.	.	.	/
O=C(CCS(=O)(=O)c1ccccc1Cl)NC1CCCCCC1	.	/	.	.	/	.	/
Oc1[nH]c2ccccc2c1N=Nc1nc2ccccc2s1	51.6	.	.	.	.	.	.
Oc1ccc2c(c1)OCC1(O)Cc3cc(O)c(O)cc3C21 (stereo unspecified)	34.2	/	.	.	/	/	.
COc1ccccc1CNC(=O)COC(=O)c1ccc(Cl)c(N)c1	33.0	.	.	.	.	.	35.0
CN1C=CC=C/C1=C1\SC(=S)N(c2ccccc2)C1=O	.	.	.	.	.	.	/
CC(=O)c1ccccn1	.	.	.	.	.	.	/
O=C(COC(=O)/C=C/c1ccco1)NCc1ccc(Cl)cc1	43	.	.	.	.	.	38
CN(C)c1ccc(N/C(=N\S(=O)(=O)c2cccs2)c2ccccc2)cc1	57.1	.	.	.	.	.	54.3
COC(=O)c1ccc2c(c1C(=O)OC)CN(S(=O)(=O)C(C)(C)C)[C@@H]2CCO	.	/	.	.	/	/	/
O=c1oc(/C=C/c2ccccc2)nc2sc3c(c12)CCC3	66	.	.	.	.	.	60
Cc1ccccc1-c1nc2sc3c(c2c(=O)o1)CCC3	76	.	.	.	.	.	80
N#Cc1c(NC(=O)CCC(=O)O)sc2c1CCCCC2	.	.	.	.	.	.	/
CCN1C[C@@H]2[C@@H]3C(=O)N(C)C(=O)[C@@H]3[C@](Cc3ccccc3)(C1=O)N2C(=O)c1ccc(Cl)cc1	.	/	.	.	/	/	/
CC1CCC(NC(=O)COC(=O)c2ccco2)CC1 (stereo unspecified)	66.9	.	.	.	.	.	64.8
CSCCC(NS(=O)(=O)c1ccc(Cl)cc1)C(=O)OCC(=O)N(C(C)C)C(C)C (stereo unspecified)	.	.	.	.	.	.	/
O=C1CN(C(=O)N[C@@H](Cc2ccccc2)C(=O)N[C@@H](C(=O)O)c2ccccc2)c2ccccc2N1	.	.	.	.	.	.	/
COc1ccc(CN2CCNC(=O)C2CC(=O)NCCC2=CCCCC2)cc1OC (stereo unspecified)	.	.	.	.	.	.	/
COc1ccc(/C=C/C(=O)OCC(=O)NCc2ccccc2)cc1OC	49.6	.	.	.	.	.	47.4
O=C(NCc1cc([N+](=O)[O-])ccc1O)c1cccnc1Sc1ccccc1Cl	39.1	.	.	.	.	.	32.0
COc1ccc2c3c([nH]c2c1)[C@H]1C[C@H]2[C@H](C[C@@H](O)[C@H](OC)[C@H]2C(=O)O)CN1CC3	.	.	.	.	.	.	/
Cc1cc(=O)[nH]c(SCc2cccc3ccccc23)n1	35.5	.	.	.	.	.	.
Cc1ccc(C)c(S(=O)(=O)N2CCCC2CNC(=O)C(=O)NCc2ccccc2)c1 (stereo unspecified)	.	.	.	.	.	.	/
CC1CCCCC1NC(=O)COC(=O)c1ccc2ncsc2c1 (stereo unspecified)	84.2	.	.	.	.	.	78.3
O=C(CN1C(=O)NC2(CCCC2)C1=O)OCC(=O)c1cccc(Cl)c1	.	/	.	.	/	/	/
SMILES	PAFAH2 FP inh	PP5 inh	PAFAH1B2 FP inh	PAFAH1B3 FP inh	PP1 inh	pPAFAH FP inh	PAFAH2 FP conf
O=C1C=C(Nc2ccccc2O)c2ccccc2C1=O	.	.	.	.	.	.	/
O=C(NNC(=O)C12CC3CC(CC(C3)C1)C2)c1ccccn1	37	.	.	.	.	.	.
CCOC(=O)C1=C(C)NC(C)=C(C(=O)OCC)C1C(=O)OCC(=O)NC(C)c1ccccc1 (stereo unspecified)	.	/	.	.	/	/	/
O=C(COC(=O)c1ccccc1SCC(=O)N1CCCC1)NC1CCCCC1	82.5	.	.	.	.	.	73.3
Cn1ccc(C(=O)OCC(=O)Nc2ccccc2Cl)n1	38.5	/	.	.	/	/	.
Cc1ccc2[nH]c(O)c(N=Nc3nc4ccccc4s3)c2c1	55.2	.	.	.	.	.	35.6
COc1cccc(/C=C/C(=O)OCC(=O)Nc2nnc(-c3ccccc3)o2)c1OC	.	/	.	.	/	/	/
Cc1cc(/C=N/n2c(COc3ccccc3C)nc3ccccc3c2=O)c(O)c([N+](=O)[O-])c1	.	.	.	.	.	.	/
COc1ccc(/C=C/C(=O)OCC(=O)Nc2cccc(C(C)=O)c2)cc1	90.2	.	.	.	.	.	80.6
COc1ccc(C(=O)COC(=O)/C=C/c2ccc(S(=O)(=O)Nc3cccc(S(N)(=O)=O)c3)cc2)cc1	31.7	.	.	.	.	.	.
CC(=O)N(c1ccc2oc(=O)sc2c1)S(=O)(=O)c1ccccc1	.	.	.	.	.	.	/
CCNc1cc2n(c(=O)n1)CCc1cc(OC)c(OC)cc1-2	.	.	.	.	.	.	/
O=C1COc2ccc(S(=O)(=O)Nc3cccc(Cl)c3)cc2N1	.	.	.	.	.	.	/
CC[C@H](C)[C@H]1O[C@]2(CC[C@@H]1C)C[C@@H]1C[C@@H](CC=C(C)[C@@H](O[C@H]3C[C@H](OC)[C@@H](O[C@H]4C[C@H](OC)[C@@H](O)[C@H](C)O4)[C@H](C)O3)[C@@H](C)C=CC=C3CO[C@@H]4[C@H](O)C(C)=C[C@@H](C(=O)O1)[C@]34O)O2	.	.	.	.	.	.	/
Cc1cc(C)c(S(=O)(=O)N2CCC(C(=O)NCc3ccncc3)CC2)c(C)c1	101.3	.	.	.	.	.	.
CC(=O)[C@@]1(O)[C@H](C)CC2C3CC=C4CC(OP(=O)(O)O)CC[C@]4(C)C3CC[C@@]21C (stereo partly specified)	.	.	.	.	.	.	/
CCOC(=O)[C@H]1[C@H]2COc3ccc(Br)cc3[C@H]2N2C(=O)CN(Cc3ccc(Cl)cc3)C(=O)[C@@]12C	.	/	.	.	/	/	/
Cc1cccc(/C(N)=N/OC(=O)c2ccc3c(c2)OCO3)c1	42	.	.	.	.	.	36
Cc1ccc(NC(=O)C2CCN(S(=O)(=O)c3c(C)noc3/C=C/c3ccco3)CC2)nc1	.	.	.	.	.	.	/
Cc1ccc(/C=C/C(=O)OCC(=O)NCc2cccs2)o1	68.1	/	.	.	/	.	53.3
CCCCC[C@@H]1C=C(C(=O)O)[C@H](c2ccc(CC)cc2)N1S(=O)(=O)c1ccc(C)cc1	.	/	.	.	/	.	/
O=C(Cc1ccc(NC(=O)C2CCN(C(=O)C3CCCC3)CC2)cc1)Nc1cccc(C(=O)N2CCCCC2)c1	.	/	.	.	/	/	/
Cn1cnnc1Sc1ccc(C(=O)OCC(=O)Nc2ccccc2)cc1[N+](=O)[O-]	59	.	.	.	.	.	41
Cc1nn(-c2ccccc2)c(C)c1/C=C/C(=O)OCC(=O)Nc1ccc(C(N)=O)cc1	.	.	.	.	.	.	/
COc1ccc(OC)c(/C=C/C(=O)OCC(=O)NCc2cccs2)c1	45.9	.	.	.	.	.	50.4
O=C(COC(=O)c1ccc(=O)[nH]c1)Nc1cccc(S(=O)(=O)N2CCOCC2)c1	65.8	.	.	.	.	.	48.5
NC(=O)COC(=O)c1ccccc1SCC(=O)NC1CCCCCCC1	38.5	.	.	.	.	.	37.4
Cc1ccccc1C(=O)NNC(=O)C1CC(=O)N(c2ccc3c(c2)OCCO3)C1 (stereo unspecified)	.	.	.	.	.	.	/
Cc1ccc2ccccc2[n+]1CCCS(=O)(=O)[O-]	.	.	.	.	.	.	/
